Compound activity deposited in PubChem BioAssay by several laboratories.
An excerpt weighted towards active compounds, which were near 4.5% of everything screened.
Jurkat NFkB inh – inhibitors of induced NF-kB luciferase reporter, primary screen, TCR NF-kB activation inhibitor project, cell-based, luminescence, uHTS | Jurkat, PMA/ionomycin-induced NF-kB luciferase reporter | inhibition, % at 4 µM | actives 0.53% (n = 330,000) | AID 435003, 2010; in the data active means inhibition above about 50%
CSC inhib – cancer stem cell viability inhibitors, primary screen, luminescence; AID 2717, 2010; actives 1.1% (n = 300,000); cancer stem cell-like cells viability; inhibition, % at 7.5 µM; in the data active means inhibition above about 75%; tested in HMLE shEcad cells
Gli-Sufu block – Gli-Sufu pathway antagonists, primary screen, luciferase luminescence, Sufu-KO-LIGHT cells, uHTS. inhibition, % at 5 µM. Sufu-KO-LIGHT fibroblasts, Gli luciferase reporter luminescence. actives 0.74% (n = 340,000). AID 588413, 2011;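 active means inhibition above about 55%, limit read from the data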;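 further: 0% = DMSO-treated cells and 100% = wells with medium but no cells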
aSyn 5UTR inh – MLPCN primary screen, SNCA 5' untranslated region. inhibition, % (tested at 7.5 µM). actives 0.82% (n = 300,000). alpha-synuclein 5'UTR reporter, inhibitor activity; in the data active means inhibition above about 60%;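 further: H4 neuroglioblastoma cells stably carrying SNCA 5'UTR luciferase fusion; 0% = DMSO wells and 100% = positive control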
697 NFkB inh – inhibitors of PMA/ionomycin-induced NF-kB reporter, 697 cells, primary screen, B-cell NF-kB inhibitor project, cell-based, luminescence, uHTS; 697 B-cell NF-kB luciferase reporter, 16 h; inhibition, % at 4 µM; actives 0.33% (n = 330,000); in the data active means inhibition above about 35%
Mdm2 MdmX PPI – inhibitors of human Mdm2-MdmX association, primary screen, cell-based, luminescence, split luciferase, SaOS-2, uHTS; actives 3% (n = 330,000); SaOS-2 split-luciferase Mdm2/MdmX complementation; inhibition, % at 8 µM;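 active means inhibition of at least 50% at 8 µM in the primary screen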
Gli antag conf – Gli-SUFU pathway antagonists, confirmation, single concentration, luciferase luminescence, Sufu-KO-LIGHT cells | Gli luciferase reporter | shares compounds with Gli-Sufu block | AID 602428, 2012 | inhibition, % at 5 µM | actives 40% (n = 2,500);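 active means mean inhibition at 5 µM reaching about 45%, limit read from the data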;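 further: plate controls were DMSO-treated cells for no effect and wells lacking cells for full effect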
Gli cytotox – cytotoxicity in Sufu-KO-LIGHT cells, confirmation, cytotoxicity control for Gli-SUFU antagonist project, cell-based, ATP luminescence, single concentration | shares compounds with Gli-Sufu block | cytotoxicity, % at 5 µM | AID 651994, 2013 | actives 32% (n = 2,500);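 active means mean cytotoxicity at 5 µM above about 25%, limit read from the data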;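 further: cells exposed to compound overnight for roughly 16 to 18 hours; plate controls were DMSO wells with cells for no effect and medium without cells for full effect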
Wnt3a counter – Wnt3a reporter signal inhibition, confirmation, counter-screen for Gli-SUFU antagonist project, Wnt-LIGHT cells, luminescence, single concentration; shares compounds with Gli-Sufu block; Wnt3a-driven luciferase reporter; inhibition, % at 6.25 µM; actives 20% (n = 2,500); AID 651995, 2013;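 active means mean inhibition above about 25%, limit read from the data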
* = called active by the depositor; x = no result shown.

SMILES | Jurkat NFkB inh | CSC inhib | Gli-Sufu block | aSyn 5UTR inh | 697 NFkB inh | Mdm2 MdmX PPI | Gli antag conf | Gli cytotox | Wnt3a counter
CN(/N=C\c1ccc(O)c(O)c1)c1nc(-c2ccccc2)cc(-c2ccccc2)n1 | -19.8 | 22.0 | 90.5* | 0.6 | -30.4 | 30.5 | 81.5* | 25.6* | 88.6*
O=c1c2c(n3nnnc3n1Cc1ccccc1)-c1ccccc1CC21CCCC1 | 19.4 | 64.3 | 8.7 | 1.3 | 5.2 | 8.3 | x | x | x
COc1ccc(CNCC(O)COc2cccc3c2OC(C)(C)C3)cc1 (centres undefined) | 11.1 | -8.4 | 59.5* | 0.1 | -6.7 | 32.3 | 60.5* | 27.5* | 14.0
CCN(c1ccc(NC(=O)c2ccc(N3CCCC3=O)cc2)cc1)C(C)C | 18.5 | 8.7 | 1.1 | -7.9 | -39.7 | 31.8 | x | x | x
COc1cccc(NC(=S)/C(=C(\[O-])c2cc(C)n(-c3ccccc3F)c2C)[n+]2ccc(N(C)C)cc2)c1 | -10.9 | 18.8 | 60.4* | -9.1 | -16.0 | 36.9 | 57.4* | 33.0* | 17.7
Cc1nc(C)c(C(=O)OCC(=O)NCCc2ccc(F)cc2)s1 | -3.7 | x | -11.1 | x | -7.2 | 18.9 | x | x | x
Cc1ccc(-c2c[n+](Cc3ccc(Cl)cc3)c3n2CCC3)cc1 | 23.7 | 20.5 | 79.4* | -13.2 | -9.3 | 35.4 | 81.5* | 33.3* | 19.0
CCNC(=O)C(=O)NCC(c1cccs1)S(=O)(=O)c1ccc(C)cc1 (centres undefined) | -3.3 | 2.1 | 52.5 | 3.6 | -21.1 | 4.0 | 12.1 | 6.5 | 0.3
CCOc1ccc(OCCC(=O)OCC(=O)NC(C)c2ccccc2)cc1 (centres undefined) | 11.1 | x | -2.3 | 11.0 | 15.6 | 1.3 | x | x | x
Cc1ccc2cc(CN(Cc3cccs3)Cc3nnnn3CC3CCCO3)c(=O)[nH]c2c1 (centres undefined) | -4.8 | -8.5 | 0.7 | 34.8 | 19.9 | 5.2 | x | x | x
Cc1cc(C)nc(Sc2c(C)nn(-c3ccccc3)c2C)n1 | -18.8 | -0.8 | -6.7 | -0.7 | -10.5 | 15.8 | x | x | x
Cc1ccc(S(=O)(=O)CNC(=S)c2cccc(Cl)c2)cc1 | -2.3 | 0.9 | 3.4 | -33.6 | 1.7 | -5.1 | x | x | x
Cc1cc(C)c[n+](C(C)C(=O)c2ccc(-c3ccccc3)cc2)c1 (centres undefined) | 33.8 | 27.6 | 79.9* | 12.0 | 26.8 | 15.2 | 78.9* | 23.5 | -0.2
COc1cccc(CN(C)C(=O)COc2ccc(C(=O)c3ccc(Cl)cc3)cc2)c1OC | 1.6 | -9.0 | -22.6 | 2.8 | 5.1 | 23.0 | x | x | x
O=C1/C(=C2\C(=O)N(Cc3ccc(F)cc3)c3ccccc32)SC(=S)N1CCS(=O)(=O)O | 4.5 | -8.8 | 5.3 | -25.2 | -1.0 | -25.7 | x | x | x
CCN(CC)S(=O)(=O)c1ccc(C)c(N=C=S)c1 | 3.9 | -4.2 | 1.8 | -2.7 | 6.2 | 18.2 | x | x | x
CCOc1cc(/C=N/O)ccc1OCc1ccc([N+](=O)[O-])cc1 | 16.4 | x | -10.4 | -13.2 | -4.6 | -22.5 | x | x | x
C=Cn1cc[n+](CC(=O)c2ccc(-c3ccccc3)cc2)c1 | 12.5 | 19.2 | 53.1 | 1.4 | -5.9 | 19.8 | 36.5 | 7.9 | -28.8
Cc1csc(NC(=O)CSCC(=O)Nc2ccccc2)n1 | -20.3 | -6.0 | 98.9* | -16.8 | -2.7 | 16.1 | 16.4 | 5.9 | 0.4
Cc1cc(C)cc(NC(=S)NC(=O)Cc2ccccc2)c1 | -1.8 | -10.4 | 60.5* | 21.4 | -2.8 | 31.5 | 11.7 | 22.7 | 0.4
CCN(CC(=O)NCc1cccs1)C(=O)CCc1c[nH]c2ccccc12 | 4.0 | -4.4 | 3.0 | 5.2 | 15.3 | -38.1 | x | x | x
CC[C@H](C)[C@@H](C(=O)NCCCCCCCCCCC(=O)N1CCN(C(=O)OC(C)(C)C)CC1)n1cc(CCCCCNC(=O)OC(C)(C)C)nn1 | 43.1 | -5.1 | 56.9* | x | -54.6 | 17.2 | 68.2* | 14.9 | 37.1*
